What was measured:
Experiment in all cases: log2 ratio of Biotin-Ahx-Ub-VS probe labelling (fragment/DMSO); higher = less target engagement (more negative = stronger competition), active = hit call of the paper (q ≤ 0.05, log2 ratio ≤ -1)
Details in all cases: compound concentration: 200 uM; treatment time: 3 h
USP19 = target: T1, USP19 (UniProt O94966)
T1 sequence (whole entry): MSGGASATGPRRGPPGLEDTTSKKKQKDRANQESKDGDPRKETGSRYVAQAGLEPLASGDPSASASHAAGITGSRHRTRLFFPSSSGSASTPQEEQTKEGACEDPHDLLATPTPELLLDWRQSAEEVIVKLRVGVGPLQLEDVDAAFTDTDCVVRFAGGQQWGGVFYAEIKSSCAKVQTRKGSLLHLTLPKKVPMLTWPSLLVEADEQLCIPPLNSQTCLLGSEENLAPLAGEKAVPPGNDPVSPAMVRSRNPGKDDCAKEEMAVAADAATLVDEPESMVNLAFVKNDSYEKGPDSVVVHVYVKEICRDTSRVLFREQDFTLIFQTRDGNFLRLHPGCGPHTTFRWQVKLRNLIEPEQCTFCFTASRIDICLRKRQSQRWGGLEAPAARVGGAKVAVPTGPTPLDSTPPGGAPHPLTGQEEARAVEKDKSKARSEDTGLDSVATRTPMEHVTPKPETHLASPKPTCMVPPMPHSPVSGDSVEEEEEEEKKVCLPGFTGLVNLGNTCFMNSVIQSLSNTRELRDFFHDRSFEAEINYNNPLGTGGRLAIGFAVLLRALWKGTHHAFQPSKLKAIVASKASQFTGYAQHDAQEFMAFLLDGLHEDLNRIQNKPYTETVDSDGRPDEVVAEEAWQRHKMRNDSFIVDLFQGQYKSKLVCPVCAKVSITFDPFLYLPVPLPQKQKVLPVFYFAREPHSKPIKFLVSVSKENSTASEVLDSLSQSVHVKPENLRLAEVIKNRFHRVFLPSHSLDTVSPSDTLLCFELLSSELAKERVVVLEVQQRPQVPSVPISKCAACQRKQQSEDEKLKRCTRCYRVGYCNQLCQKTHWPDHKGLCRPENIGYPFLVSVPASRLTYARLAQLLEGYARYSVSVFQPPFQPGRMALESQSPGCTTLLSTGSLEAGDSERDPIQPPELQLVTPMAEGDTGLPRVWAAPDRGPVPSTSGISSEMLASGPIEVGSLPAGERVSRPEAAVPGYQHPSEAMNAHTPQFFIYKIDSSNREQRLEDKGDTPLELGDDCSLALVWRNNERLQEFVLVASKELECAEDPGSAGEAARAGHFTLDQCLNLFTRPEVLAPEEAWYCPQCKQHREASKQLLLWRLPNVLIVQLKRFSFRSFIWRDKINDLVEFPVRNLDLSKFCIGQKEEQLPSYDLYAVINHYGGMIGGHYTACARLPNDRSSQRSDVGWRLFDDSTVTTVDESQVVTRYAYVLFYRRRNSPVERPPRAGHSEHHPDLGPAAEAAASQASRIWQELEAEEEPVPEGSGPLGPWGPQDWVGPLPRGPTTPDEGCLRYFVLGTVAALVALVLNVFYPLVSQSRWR
In short: (§1)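 Labelled DUBs were enriched with NeutrAvidin, digested with LysC and trypsin, and run by diaPASEF LC-MS/MS. The labelling used Biotin-Ahx-Ub-VS at 0.5 µM final for 1 h on HEK293T lysate (495 µg per sample) previously treated in triplicate with fragment at 200 µM or vehicle for 3 h. Values are average log2 fragment/vehicle ratios by unpaired t-test on global-median-normalised Spectronaut quantities of proteins with ≥2 unique peptides.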

USP22 = target: T2, USP22 (UniProt Q9UPT9)
T2 sequence (whole entry): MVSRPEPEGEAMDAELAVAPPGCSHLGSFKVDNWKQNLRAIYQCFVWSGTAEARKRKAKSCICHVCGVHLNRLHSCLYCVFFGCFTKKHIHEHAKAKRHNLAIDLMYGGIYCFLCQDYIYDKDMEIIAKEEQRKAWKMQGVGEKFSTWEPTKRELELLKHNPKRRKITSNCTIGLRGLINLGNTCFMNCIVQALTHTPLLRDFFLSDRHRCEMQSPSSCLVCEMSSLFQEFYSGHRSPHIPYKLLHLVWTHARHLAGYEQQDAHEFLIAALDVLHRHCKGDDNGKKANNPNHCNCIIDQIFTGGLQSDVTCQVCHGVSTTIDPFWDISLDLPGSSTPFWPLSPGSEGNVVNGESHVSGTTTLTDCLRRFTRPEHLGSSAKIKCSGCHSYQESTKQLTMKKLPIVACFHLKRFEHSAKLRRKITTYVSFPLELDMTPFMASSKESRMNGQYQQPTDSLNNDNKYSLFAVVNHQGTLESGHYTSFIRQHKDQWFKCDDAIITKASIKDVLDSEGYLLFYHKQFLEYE
In short: as §1

USP24 = USP24 (UniProt Q9UPU5)
Sequence of USP24 (Q9UPU5 whole entry): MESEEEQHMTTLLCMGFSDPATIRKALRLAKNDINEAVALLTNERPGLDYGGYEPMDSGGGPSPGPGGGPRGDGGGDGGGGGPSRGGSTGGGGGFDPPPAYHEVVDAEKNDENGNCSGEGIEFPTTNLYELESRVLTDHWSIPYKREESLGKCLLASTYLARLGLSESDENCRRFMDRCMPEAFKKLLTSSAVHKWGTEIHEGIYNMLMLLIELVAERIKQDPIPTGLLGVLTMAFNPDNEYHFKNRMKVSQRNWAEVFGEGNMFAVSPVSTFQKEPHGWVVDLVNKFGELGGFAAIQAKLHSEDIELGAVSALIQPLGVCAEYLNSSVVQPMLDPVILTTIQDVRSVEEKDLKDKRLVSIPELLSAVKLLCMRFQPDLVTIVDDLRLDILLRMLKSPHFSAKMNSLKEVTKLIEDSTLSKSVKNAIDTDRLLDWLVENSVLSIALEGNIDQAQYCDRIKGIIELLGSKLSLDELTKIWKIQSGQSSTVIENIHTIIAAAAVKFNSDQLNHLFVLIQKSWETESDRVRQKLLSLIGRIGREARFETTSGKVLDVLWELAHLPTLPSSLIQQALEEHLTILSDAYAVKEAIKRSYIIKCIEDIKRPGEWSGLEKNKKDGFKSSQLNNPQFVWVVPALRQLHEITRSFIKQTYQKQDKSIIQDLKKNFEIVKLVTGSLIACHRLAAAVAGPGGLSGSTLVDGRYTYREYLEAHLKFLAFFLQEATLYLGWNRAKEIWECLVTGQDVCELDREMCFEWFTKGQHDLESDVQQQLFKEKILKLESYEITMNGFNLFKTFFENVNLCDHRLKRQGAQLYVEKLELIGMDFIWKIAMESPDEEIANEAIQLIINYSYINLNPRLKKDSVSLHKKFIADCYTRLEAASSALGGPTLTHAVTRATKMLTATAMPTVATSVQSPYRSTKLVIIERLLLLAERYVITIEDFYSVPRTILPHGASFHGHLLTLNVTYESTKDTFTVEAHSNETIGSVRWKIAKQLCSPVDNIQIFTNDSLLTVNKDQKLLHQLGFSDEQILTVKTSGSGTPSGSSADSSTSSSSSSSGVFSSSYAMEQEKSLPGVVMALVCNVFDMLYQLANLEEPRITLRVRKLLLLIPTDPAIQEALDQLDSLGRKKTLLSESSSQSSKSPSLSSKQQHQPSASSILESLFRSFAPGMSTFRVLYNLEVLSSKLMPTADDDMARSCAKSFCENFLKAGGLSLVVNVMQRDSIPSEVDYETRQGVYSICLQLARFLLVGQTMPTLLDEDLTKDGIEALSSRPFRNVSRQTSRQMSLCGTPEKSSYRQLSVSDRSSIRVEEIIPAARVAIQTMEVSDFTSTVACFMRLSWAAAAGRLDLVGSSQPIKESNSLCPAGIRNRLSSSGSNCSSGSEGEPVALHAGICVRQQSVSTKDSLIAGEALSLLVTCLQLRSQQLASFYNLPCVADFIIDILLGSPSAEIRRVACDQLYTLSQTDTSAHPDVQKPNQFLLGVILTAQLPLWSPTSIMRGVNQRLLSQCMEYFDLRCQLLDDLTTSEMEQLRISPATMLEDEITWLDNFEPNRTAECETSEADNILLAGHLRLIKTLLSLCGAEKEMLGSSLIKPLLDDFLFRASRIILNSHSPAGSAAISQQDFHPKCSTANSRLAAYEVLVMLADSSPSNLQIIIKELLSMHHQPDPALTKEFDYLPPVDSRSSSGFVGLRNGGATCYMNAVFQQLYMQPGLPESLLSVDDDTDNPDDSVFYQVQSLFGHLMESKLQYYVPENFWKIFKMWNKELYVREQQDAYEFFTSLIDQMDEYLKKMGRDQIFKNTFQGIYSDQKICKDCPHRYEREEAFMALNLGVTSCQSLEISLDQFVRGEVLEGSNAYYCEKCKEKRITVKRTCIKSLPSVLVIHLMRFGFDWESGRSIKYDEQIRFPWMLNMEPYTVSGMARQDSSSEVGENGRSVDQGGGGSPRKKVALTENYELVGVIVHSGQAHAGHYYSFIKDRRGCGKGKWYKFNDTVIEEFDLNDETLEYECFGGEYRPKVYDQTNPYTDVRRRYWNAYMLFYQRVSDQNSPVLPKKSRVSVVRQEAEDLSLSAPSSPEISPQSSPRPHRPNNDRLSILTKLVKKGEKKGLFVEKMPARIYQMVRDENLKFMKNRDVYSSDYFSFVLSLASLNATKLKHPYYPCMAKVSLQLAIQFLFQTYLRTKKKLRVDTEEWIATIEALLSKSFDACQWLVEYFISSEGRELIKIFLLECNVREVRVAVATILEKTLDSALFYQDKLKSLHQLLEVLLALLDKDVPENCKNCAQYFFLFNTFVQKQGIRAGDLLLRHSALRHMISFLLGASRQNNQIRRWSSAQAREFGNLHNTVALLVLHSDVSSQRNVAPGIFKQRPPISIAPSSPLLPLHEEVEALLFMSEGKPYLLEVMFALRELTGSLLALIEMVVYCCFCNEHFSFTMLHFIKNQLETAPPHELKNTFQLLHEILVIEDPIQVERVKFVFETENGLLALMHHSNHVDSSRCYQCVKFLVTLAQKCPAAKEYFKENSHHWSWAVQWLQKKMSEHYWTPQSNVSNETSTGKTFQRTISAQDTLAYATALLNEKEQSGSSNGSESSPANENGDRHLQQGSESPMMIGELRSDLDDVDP
In short: as §1

USP25 = target: T3, USP25 (UniProt Q9UHP3)
T3 sequence (whole entry): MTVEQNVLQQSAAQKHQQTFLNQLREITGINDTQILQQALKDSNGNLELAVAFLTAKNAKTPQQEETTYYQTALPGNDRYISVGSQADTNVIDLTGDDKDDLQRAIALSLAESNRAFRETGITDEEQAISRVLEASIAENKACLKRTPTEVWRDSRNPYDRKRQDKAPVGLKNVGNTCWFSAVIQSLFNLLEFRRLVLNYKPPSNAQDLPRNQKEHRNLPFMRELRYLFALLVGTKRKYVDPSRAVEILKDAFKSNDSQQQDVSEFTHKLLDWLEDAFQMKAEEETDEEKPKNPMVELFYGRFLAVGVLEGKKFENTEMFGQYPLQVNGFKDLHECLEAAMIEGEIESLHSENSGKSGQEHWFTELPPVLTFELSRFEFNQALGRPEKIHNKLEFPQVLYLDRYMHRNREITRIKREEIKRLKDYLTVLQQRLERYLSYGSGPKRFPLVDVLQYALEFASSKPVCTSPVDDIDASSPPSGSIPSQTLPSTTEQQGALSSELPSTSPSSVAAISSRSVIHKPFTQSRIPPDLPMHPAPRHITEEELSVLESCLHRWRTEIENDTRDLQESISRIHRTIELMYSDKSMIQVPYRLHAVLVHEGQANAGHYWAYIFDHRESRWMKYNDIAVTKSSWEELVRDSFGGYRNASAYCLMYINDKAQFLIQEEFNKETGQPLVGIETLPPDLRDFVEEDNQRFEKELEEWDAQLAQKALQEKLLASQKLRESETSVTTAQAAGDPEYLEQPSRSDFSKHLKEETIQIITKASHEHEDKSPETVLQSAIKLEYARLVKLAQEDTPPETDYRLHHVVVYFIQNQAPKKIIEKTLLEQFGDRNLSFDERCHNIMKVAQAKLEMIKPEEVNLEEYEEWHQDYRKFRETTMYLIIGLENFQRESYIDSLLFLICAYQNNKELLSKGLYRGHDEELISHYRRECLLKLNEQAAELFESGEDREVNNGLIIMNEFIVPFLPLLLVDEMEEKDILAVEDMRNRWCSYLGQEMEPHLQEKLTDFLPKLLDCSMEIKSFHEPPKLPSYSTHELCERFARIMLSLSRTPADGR
In short: as §1

USP28 = target: T4, USP28 (UniProt Q96RU2)
T4 sequence (whole entry): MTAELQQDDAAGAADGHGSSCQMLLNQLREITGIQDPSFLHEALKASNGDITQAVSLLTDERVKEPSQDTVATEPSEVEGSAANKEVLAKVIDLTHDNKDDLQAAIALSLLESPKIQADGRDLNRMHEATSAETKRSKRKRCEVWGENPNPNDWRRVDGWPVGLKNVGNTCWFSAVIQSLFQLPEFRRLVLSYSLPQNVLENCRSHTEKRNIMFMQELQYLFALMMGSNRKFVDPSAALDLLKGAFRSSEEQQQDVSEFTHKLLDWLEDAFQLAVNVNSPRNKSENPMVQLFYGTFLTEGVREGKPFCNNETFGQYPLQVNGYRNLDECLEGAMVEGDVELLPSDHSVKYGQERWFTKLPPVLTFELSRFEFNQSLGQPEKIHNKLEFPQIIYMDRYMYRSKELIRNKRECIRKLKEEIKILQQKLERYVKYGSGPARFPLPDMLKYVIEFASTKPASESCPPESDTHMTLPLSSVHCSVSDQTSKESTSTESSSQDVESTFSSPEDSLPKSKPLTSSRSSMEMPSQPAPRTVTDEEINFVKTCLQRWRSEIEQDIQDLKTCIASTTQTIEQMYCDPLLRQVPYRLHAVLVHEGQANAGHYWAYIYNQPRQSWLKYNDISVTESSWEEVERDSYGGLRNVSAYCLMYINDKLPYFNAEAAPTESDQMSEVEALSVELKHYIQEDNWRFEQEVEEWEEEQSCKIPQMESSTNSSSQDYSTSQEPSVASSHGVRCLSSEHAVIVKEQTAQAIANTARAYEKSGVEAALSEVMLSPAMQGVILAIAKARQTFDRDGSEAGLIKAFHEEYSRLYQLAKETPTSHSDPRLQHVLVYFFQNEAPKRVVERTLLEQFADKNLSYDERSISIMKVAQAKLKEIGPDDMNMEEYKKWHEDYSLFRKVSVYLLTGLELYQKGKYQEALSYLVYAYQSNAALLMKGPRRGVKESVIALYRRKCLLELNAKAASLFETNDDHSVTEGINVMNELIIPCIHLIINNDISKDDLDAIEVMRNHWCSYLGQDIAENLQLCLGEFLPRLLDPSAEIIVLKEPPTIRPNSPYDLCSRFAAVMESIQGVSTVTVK
In short: as §1

Measured: log2 ratio of Biotin-Ahx-Ub-VS probe labelling

O=C(CCl)NCc1ccc(Cl)cc1
inactive: USP19 -0.0819 | USP22 -0.199 | USP24 -0.0304 | USP25 -0.395 | USP28 -0.414
